The campaign covered roughly 52,000 compounds. About 1,700 (3.3%) were called active. No stated cut-off is given here; in the data, active means survival mostly below about 52% (no sharp cut-off); inactive means mostly above about 56%. This excerpt belongs to a sample that is enriched for actives.
The molecules below were run on Wild type (assay: growth inhibition of S. aureus wild type versus tarO mutant, primary screen, teichoic acid synthesis inhibitors, RN4220, OD600 (AID 463173)). Details: S. aureus RN4220 wild type/DeltatarO growth, OD600, 18 h, active compounds read low, screened at 18.75 µg/mL (by protocol).

Compound	survival
CCCSc1ncc(Cl)c(C(=O)N(Cc2ccccc2)c2ccc(OC)cc2)n1	80% (inactive)
O=C(CC1COc2ccccc2O1)NCc1ccccc1 (centres undefined)	105% (inactive)
CCN(CC)c1ccc(C(=O)N2CCC(c3ccncc3)CC2)cc1	85% (inactive)
COc1ccccc1NC(=O)c1c(C)cc(C)nc1SCC(=O)Nc1ccc(C)c(C)c1	81% (inactive)
CC(C)(C)c1ccc(C(=O)Nc2c(C(=O)c3ccc(F)cc3)oc3ccccc23)cc1	73% (inactive)
CCc1nnc(SCc2ccc(F)cc2Cl)c2cc3sc(C)cc3n12	96% (inactive)
COc1ccc(-c2noc(COc3cc(C)c(Br)c(C)c3)n2)cc1OC	80% (inactive)
COc1ccc(OCCn2cc(C(=O)C3CCCCC3)c3ccccc32)cc1	31% (inactive)
C#CCN1C(=O)C(O)(CC(=O)c2ccc(OC)c(OC)c2)c2cc(Br)ccc21 (centres undefined)	111% (inactive)
Cc1cc(C)c(-c2n[nH]c3c2C(c2ccccc2F)N(Cc2ccco2)C3=O)c(O)c1 (centres undefined)	8% (active)
CNC(=O)C1CCN(S(=O)(=O)c2ccccc2)CC1	109% (inactive)
Cc1ccc(NC(=O)N(Cc2c[nH]c3ccccc23)C2CCCCCC2)cc1C	54% (inactive)
CCCN(CCC)CCCNC(=O)C1CCC(CNS(=O)(=O)c2ccc(NC(C)=O)cc2)CC1 (centres undefined)	66% (inactive)
CCOc1ccc(CNS(=O)(=O)c2c(C(=O)N3CCC(C)CC3)c(C)n(C)c2C)cc1OC	71% (inactive)
CC1CCN(S(=O)(=O)c2ccc3c(ccn3CC(=O)NCc3ccccc3F)c2)CC1	53% (inactive)
COc1ccc(OC)c(Nc2ncnc3c2cnn3-c2ccc(C)cc2)c1	14% (active)
Cc1ccc(-c2cc3nc(-c4ccccc4)cc(C(F)(F)F)n3n2)cc1	80% (inactive)
CCn1c(=O)cc(SCC(=O)NCc2ccc(F)cc2Cl)c2ccccc21	91% (inactive)
CCc1ccc(NC(=O)CC2C(=O)OCCN2CC)cc1 (centres undefined)	-15% (active)
CCOC(=O)C1(C)C=C(Nc2cccc(C)c2)C(=O)N1c1ccccc1 (centres undefined)	51% (inactive)

Compound	survival
CC1CCN(C(=O)c2cc(-c3cccc(Cl)c3)on2)CC1	-15% (active)
COc1cc(NC(=O)N2c3ccccc3Sc3ccccc32)cc(OC)c1	65% (inactive)
Cc1ccccc1CNC(=O)c1ccc(Cn2c(SCc3ccccc3)nc3cccnc32)cc1	-2% (active)
Oc1ccc(NCc2ccccc2OCc2ccccc2Cl)cc1	82% (inactive)
Cn1ncc2c(NCc3ccc(Cl)cc3)ncnc21	75% (inactive)
CCOc1ccccc1Nc1ncnc2c1cnn2-c1ccc(C)cc1	76% (inactive)
Cc1ccc(NC(=O)Cn2nc(C(F)(F)F)c3c2CCC3)cc1C	81% (inactive)
Cc1ccc(C(=O)Nc2c(C)nc3ccccn3c2=O)cc1C	69% (inactive)
Cc1cccc(OCCCn2c(CCNC(=O)C3CCCCC3)nc3ccccc32)c1	34% (inactive)
N#CSc1cnc(NC2CCCCC2)s1	2% (active)
Cc1cccc(C)c1-n1ncc(C(=O)NCCN2CCN(C)CC2)c1C1CCN(C(=O)OC(C)(C)C)CC1	0% (active)
O=C1CC(=O)SC(c2ccccc2)=N1	105% (inactive)
CCN(CC)CCNC(=O)c1ccc2c(c1)NC(=O)C(CS(=O)(=O)Cc1cccc(Br)c1)N2 (centres undefined)	134% (inactive)
CCOc1ccc(C(=O)/C=C/c2cn(CC(O)CN3CCCCCC3)c3ccccc23)cc1 (centres undefined)	26% (active)
CCc1ccc(CN(Cc2ccco2)c2cnc(S(C)(=O)=O)nc2C(=O)Nc2c(C)cccc2C)cc1	70% (inactive)
Cc1cccc(N2CCN(C(=O)c3cccn4c(=O)c5cc(Cl)ccc5nc34)CC2C)c1 (centres undefined)	65% (inactive)
O=C(NCC1CCN(Cc2ccccc2F)CC1)Nc1ccc(F)c(Cl)c1	73% (inactive)
CCOc1cc(CNCCSc2nnnn2C)cc(Cl)c1OCc1ccc(Cl)cc1	-2% (active)
Fc1cccc(Cl)c1CNc1n[nH]c(-c2ccco2)n1	83% (inactive)
CC(C)Oc1ccc(CNC(=O)c2ccc(NC(=O)N3CCSc4ncccc43)cc2)cc1	1% (active)

Compound	survival
CCOc1ccc2ncc3c(-c4cccc(OC)c4)nn(-c4ccccc4)c3c2c1	125% (inactive)
COc1ccc(-c2cn3c(n2)sc2cc(C(=O)NCCCN4CCCCCC4)ccc23)cc1	66% (inactive)
COc1cc(Cl)c(C)cc1NC(c1ccccc1)c1nnc(-c2ccccc2Cl)o1 (centres undefined)	75% (inactive)
Cc1cc(C)cc(Nc2cc(C(=O)NCCCN(Cc3ccccc3)C(C)C)c3ccccc3n2)c1	-6% (active)
Cc1nn(-c2ccc(F)cc2)c(-n2cccc2)c1C(=O)NCCCN1CCN(c2cccc(Cl)c2)CC1	110% (inactive)
c1ccc(-n2nc3ccc4nonc4c3n2)cc1	104% (inactive)
Cc1ccc(Cn2c(=O)n(Cc3ccccc3)c(=O)c3c(C)c(C)sc32)cc1	83% (inactive)
COc1ccc(C(=O)Oc2c(Sc3ccc(C)cc3)c(C)nn2C(C)(C)C)cc1OC	127% (inactive)
Cc1ccc(OCCn2c(CNc3ccccc3C)nc3ccccc32)cc1	57% (inactive)
CCSc1oc(-c2ccc(F)cc2)nc1S(=O)(=O)c1ccc(C)cc1	41% (inactive)
Cc1cccc(C)c1NCc1nnc(SCC(N)=O)n1-c1ccccc1	110% (inactive)
COc1cccc2cc(C(=O)Nc3ccc(CC(=O)O)cc3)c(=O)oc12	73% (inactive)
COc1ccc(OCc2nc3ccccc3n2Cc2ccc(C(C)(C)C)cc2)cc1	0% (active)
CCc1ccc(-n2cnc3cc(C(=O)NCc4ccc(C)cc4)ccc32)cc1	65% (inactive)
O=C(CSc1n[nH]c(-c2ccc(F)cc2)n1)N1CCN(c2ccc(F)cc2)CC1	-6% (active)
N#Cc1ccccc1Cn1c(SCC(=O)NCc2ccccc2)nc2ccccc21	75% (inactive)
O=C(COCc1cc(-c2cccs2)on1)N1CCN(c2ccccc2)CC1	68% (inactive)
CC1CCCC(C)N1C(=O)c1ccccc1N (centres undefined)	108% (inactive)
N#Cc1ccc(CSc2nnc(-c3ccc(Br)cc3)o2)cc1	74% (inactive)

From PubChem BioAssay AID463173 (ICCB-Longwood Screening Facility, Harvard Medical School, 2010)
